# According to PubChem BioAssay AID1159580 (chemical genetic matrix, 2015):
# Several values for one entry are separate records, joined by “and”; a condition that tells them apart may be missing. Identical values can stand only once. The campaign covered roughly 5,500 compounds. About 2,000 (36%) were called active. About 18% were inconclusive and are not listed. This is one part of the list. Unmarked numbers belong to inactive results. Cut-off read from the data, not from the text of the source: active = normalized growth mostly below about 0.91 (no sharp cut-off); inconclusive = no clear call, values can overlap the other calls; inactive = mostly above about 0.92.
# Experiment: chemical genetic growth profiling, strain panel (AID 1159580);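 note: tested at 20 µM; growth read once vehicle control cultures reached saturation at 30 °C; 1 = growth at the plate median or of vehicle wells; lower values mean less growth of the strain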
# Conditions: S. cerevisiae deletion strains, growth OD
smiles,measurement,setting,value
Cc1cc(NC(=O)C2=C(O)c3ccccc3S(=O)(=O)N2C)no1,normalized growth,"locus YAL021C, strain ccr4, hits give low values",0.959
same,normalized growth,"locus YAL026C, strain drs2, hits give low values",0.97
same,normalized growth,"locus YAL030W, strain snc1, hits give low values",0.969
same,normalized growth,"locus YBL061C, strain skt5, hits give low values",0.965
same,normalized growth,"locus YBR009C, strain hhf1, hits give low values",0.961
same,normalized growth,"locus YBR021W, strain FUR4, hits give low values",1.01
same,normalized growth,"locus YBR023C, strain chs3, hits give low values",0.967
same,normalized growth,"locus YBR171W, strain sec66, hits give low values",0.926
same,normalized growth,"locus YBR229C, strain ROT2, hits give low values",0.991
same,normalized growth,"locus YBR231C, strain swc5, hits give low values",0.972
same,normalized growth,"locus YBR279W, strain paf1, hits give low values",0.992
same,normalized growth,"locus YCL011C, strain gbp2, hits give low values",0.982
same,normalized growth,"locus YCL016C, strain dcc1, hits give low values",0.968
same,normalized growth,"locus YCL029C, strain bik1, hits give low values",0.958
same,normalized growth,"locus YCL069W, strain vba3, hits give low values",0.963
same,normalized growth,"locus YCR088W, strain abp1, hits give low values",0.964
same,normalized growth,"locus YDL005C, strain med2, hits give low values",0.984
same,normalized growth,"locus YDL035C, strain GPR1, hits give low values",0.981
same,normalized growth,"locus YDL040C, strain nat1, hits give low values",0.964
same,normalized growth,"locus YDL074C, strain BRE1, hits give low values",1.03
same,normalized growth,"locus YDL101C, strain DUN1, hits give low values",0.997
same,normalized growth,"locus YDL134C, strain PPH21, hits give low values",0.995
same,normalized growth,"locus YDL185W, strain tfp1, hits give low values",0.876 (active)
same,normalized growth,"locus YDL192W, strain arf1, hits give low values",0.952
same,normalized growth,"locus YDR001C, strain nth1, hits give low values",0.95
same,normalized growth,"locus YDR069C, strain doa4, hits give low values",0.99
same,normalized growth,"locus YDR101C, strain arx1, hits give low values",1.01
same,normalized growth,"locus YDR137W, strain rgp1, hits give low values",1
same,normalized growth,"locus YDR150W, strain NUM1, hits give low values",0.975
same,normalized growth,"locus YDR159W, strain sac3, hits give low values",0.983
same,normalized growth,"locus YDR162C, strain NBP2, hits give low values",0.961
same,normalized growth,"locus YDR195W, strain ref2",0.965
same,normalized growth,"locus YDR297W, strain sur2, hits give low values",0.973
same,normalized growth,"locus YDR318W, strain mcm21, hits give low values",0.966
same,normalized growth,"locus YDR334W, strain swr1, hits give low values",0.963
same,normalized growth,"locus YDR335W, strain msn5, hits give low values",0.964
same,normalized growth,"locus YDR388W, hits give low values",0.945
same,normalized growth,"locus YDR392W, strain spt3, hits give low values",0.905
same,normalized growth,"locus YDR502C, strain sam2, hits give low values",0.98
same,normalized growth,"locus YEL003W, strain gim4, hits give low values",0.959
same,normalized growth,"locus YEL037C, strain rad23, hits give low values",0.961
same,normalized growth,"locus YEL061C, strain CIN8 (second series), hits give low values",0.951
same,normalized growth,"locus YEL061C, strain CIN8, hits give low values",0.977
same,normalized growth,"locus YER015W, strain faa2, hits give low values",0.98
same,normalized growth,"locus YER016W, strain bim1, hits give low values",0.946
same,normalized growth,"locus YER110C, hits give low values",0.937
same,normalized growth,"locus YER111C, strain swi4, hits give low values",0.962
same,normalized growth,"locus YER155C, strain BEM2 (second series), hits give low values",0.976
same,normalized growth,"locus YER155C, strain BEM2, hits give low values",0.975
same,normalized growth,"locus YER167W, strain BCK2, hits give low values",0.985
same,normalized growth,"locus YFR010W, strain ubp6, hits give low values",1
same,normalized growth,"locus YGL078C, strain dbp3, hits give low values",0.965
same,normalized growth,"locus YGL086W, strain mad1, hits give low values",0.999
same,normalized growth,"locus YGL167C, strain pmr1, hits give low values",0.978
same,normalized growth,"locus YGL173C, strain kem1, hits give low values",0.984
same,normalized growth,"locus YGL227W, strain vid30, hits give low values",0.973
same,normalized growth,"locus YGL240W, strain doc1, hits give low values",0.995
same,normalized growth,"locus YGL248W, strain PDE1, hits give low values",0.994
same,normalized growth,"locus YGL253W, strain hxk2, hits give low values",0.957
same,normalized growth,"locus YGR078C, strain PAC10, hits give low values",0.995
same,normalized growth,"locus YGR135W, strain pre9, hits give low values",0.929
same,normalized growth,"locus YGR252W, strain gcn5, hits give low values",0.998
same,normalized growth,"locus YHR013C, strain ard1, hits give low values",0.98
same,normalized growth,"locus YHR027C, strain rpn1, hits give low values",0.97
same,normalized growth,"locus YHR030C, strain SLT2, hits give low values",0.965 and 0.916
same,normalized growth,"locus YHR079C, strain IRE1 (second series), hits give low values",0.939
same,normalized growth,"locus YHR079C, strain IRE1, hits give low values",0.93
same,normalized growth,"locus YHR094C, strain hxt1, hits give low values",0.945
same,normalized growth,"locus YHR129C, strain ARP1, hits give low values",0.972
same,normalized growth,"locus YHR142W, strain chs7, hits give low values",0.991
same,normalized growth,"locus YHR200W, strain rpn10, hits give low values",0.947
same,normalized growth,"locus YIL066C, strain RNR3, hits give low values",1.01
same,normalized growth,"locus YIL073C, strain SPO22, hits give low values",0.881
same,normalized growth,"locus YIL125W, strain kgd1, hits give low values",0.939
same,normalized growth,"locus YIR030C, strain dcg1, hits give low values",0.928
same,normalized growth,"locus YJL092W, strain hpr5, hits give low values",0.97
same,normalized growth,"locus YJL095W, strain BCK1 (second series), hits give low values",0.971
same,normalized growth,"locus YJL095W, strain BCK1, hits give low values",1.01 and 0.962
same,normalized growth,"locus YJL115W, strain asf1, hits give low values",0.966
same,normalized growth,"locus YJL129C, strain trk1, hits give low values",0.924
same,normalized growth,"locus YJL134W, strain LCB3, hits give low values",0.965
same,normalized growth,"locus YJL154C, strain vps35, hits give low values",0.939
same,normalized growth,"locus YJL164C, strain tpk1, hits give low values",0.974
same,normalized growth,"locus YJL166W, strain qcr8, hits give low values",1
same,normalized growth,"locus YJL168C, strain set2, hits give low values",0.953
same,normalized growth,"locus YJL187C, strain SWE1 (second series), hits give low values",1
same,normalized growth,"locus YJR043C, strain POL32, hits give low values",1.02
